{"source": "paper PMC7826789", "about": "(International Journal of Molecular Sciences, 2021)", "data": [{"system": "TEK", "values": [{"smiles": "Cl.O=C(Nc1ccc(Oc2ccc3[nH]c(NC(=O)c4ccccc4)nc3c2)cc1)Nc1cc(C(F)(F)F)ccc1F", "note": "[GW709042A]", "Kinases covered": "TEK"}, {"smiles": "Cl.O=C(Nc1ccc(Oc2ccc3[nH]c(NC(=O)c4ccco4)nc3c2)cc1)Nc1cc(C(F)(F)F)ccc1F", "note": "[GW683134A]", "Kinases covered": "TEK"}, {"smiles": "Nc1ncnc2occ(-c3ccc(NC(=O)Nc4cc(C(F)(F)F)ccc4F)cc3)c12", "note": "[GW770249X]", "Kinases covered": "TEK"}, {"smiles": "COC(=O)Nc1nc2ccc(Oc3ccc(NC(=O)Nc4cc(C(F)(F)F)ccc4F)cc3)cc2s1.Cl", "note": "[GW693917A]", "Kinases covered": "TEK"}]}, {"system": "TYK2", "values": [{"smiles": "COc1ccc(-c2cc3c(N)ncnc3o2)cc1", "note": "[GW642138X]", "Kinases covered": "TYK2"}, {"smiles": "CN(C)C/C=C/C(=O)Nc1ccc(C(=O)Nc2cccc(Nc3ncc(Cl)c(-c4c[nH]c5ccccc45)n3)c2)cc1", "note": "[THZ1]", "Kinases covered": "TYK2"}, {"smiles": "Nc1ncnc2[nH]c(-c3ccccc3)nc12", "note": "[AH5015]", "Kinases covered": "TYK2"}]}, {"system": "YSK4", "values": [{"smiles": "CC(C)N1CC(=O)N(C)c2cnc(Nc3cccc(S(=O)(=O)CCN4CCOCC4)c3)nc21", "note": "[BI00009348]", "Kinases covered": "YSK4"}, {"smiles": "NC(=O)c1cccnc1COc1cc(-c2ccc(N3CCOCC3)nc2)cc2ncccc12", "note": "[BI01125081]", "Kinases covered": "YSK4"}, {"smiles": "Cc1cc(NC(=O)c2cccc(NC(=O)/C=C/CN(C)C)c2)ccc1Nc1nccc(-c2cccnc2)n1", "note": "[JNK-IN-7]", "Kinases covered": "YSK4"}, {"smiles": "CCCc1cc(N2CCCN(C)CC2)nc2sc3c(N)ncnc3c12", "note": "[BI00604564]", "Kinases covered": "YSK4"}, {"smiles": "COc1cc2c(cc1OC)C(=C(Nc1ccccc1)c1cccc(CN)c1)C(=O)N2", "note": "[BIBF0846CL]", "Kinases covered": "YSK4"}]}]}
